Data as given in PubChem BioAssay.
The source made the active and inactive calls.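 The calls were made as follows, unless noted: active = inhibition above 20% together with a positive visual image hit; inconclusive = visual image hit but inhibition not above 20%; inactive = no visual image hit.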

What was measured:
[1] = inhibitors of TNFa-induced NFkB p65 translocation, primary screen, imaging, HUVEC, MLSMR starter and 10KST1 sets (AID 438); conditions: HUVEC TNFa-induced p65 nuclear translocation; cell count: measured here: nuclei count (cytotoxicity indicator), at 2.08 µM; inhibition: at 2 µM, stronger effect = higher value, 0% TNFa-plus-vehicle, 100% no-TNFa wells;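 also: compound added about 3h40 before a 20 min TNFalpha stimulation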;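 as to inhibition: signal is the nuclear over cytoplasmic p65 intensity ratio per well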
[2] = reduction of polyQ htt aggregates in cells – imaging, exon1htt(103Q)mCFP cells, high-content imaging, primary screen (AID 483;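 active = visual image review flags a hit and inhibition of aggregation exceeds 20%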;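 also: compound exposure lasted 3 days before fixation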;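 as to nuclei count: percent of the per-plate median nuclei count of sample wells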); conditions: exon1htt(103Q)mCFP cell line, aggregate imaging, at 2 µM; inhibition of aggregation: stronger effect = higher value; nuclei count: measured here: cell count, toxicity
[3] = endothelial E-selectin expression blockers – imaging, HUVEC, immunofluorescence, MLSMR starter and 10KST1 sets, primary screen (AID 487;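 active = visually confirmed hit in the image check and inhibition above 20%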;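 as to inhibition: signal is fraction of cell area covered by stained E-selectin grains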;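 as to nuclei count: 100% = median nuclei count of all wells on the same plate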); conditions: HUVEC TNFalpha-induced E-selectin immunofluorescence imaging, at 2 µM; inhibition: stronger effect = higher value; nuclei count: measured here: cell number, toxicity
[4] = biological target: Voltage-gated potassium channel subunit beta-2 (Rattus norvegicus) (UniProt P62483); test: inhibitors of rat Kvbeta2 reductase activity – biochemical, NADPH fluorescence, primary screen (AID 622;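 active = fluorescence slope higher than the sample average by over 3 SD, cut at about -0.22 in these data, passing the limit was not always enough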;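 also: slope of raw intensity against log time taken from 70 to 1610 s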); conditions: recombinant KvBeta, 4-cyanobenzaldehyde reduction, at 10 µM, stronger effect = higher value
Voltage-gated potassium channel subunit beta-2 (Rattus norvegicus), sequence (P62483 whole entry, looked up): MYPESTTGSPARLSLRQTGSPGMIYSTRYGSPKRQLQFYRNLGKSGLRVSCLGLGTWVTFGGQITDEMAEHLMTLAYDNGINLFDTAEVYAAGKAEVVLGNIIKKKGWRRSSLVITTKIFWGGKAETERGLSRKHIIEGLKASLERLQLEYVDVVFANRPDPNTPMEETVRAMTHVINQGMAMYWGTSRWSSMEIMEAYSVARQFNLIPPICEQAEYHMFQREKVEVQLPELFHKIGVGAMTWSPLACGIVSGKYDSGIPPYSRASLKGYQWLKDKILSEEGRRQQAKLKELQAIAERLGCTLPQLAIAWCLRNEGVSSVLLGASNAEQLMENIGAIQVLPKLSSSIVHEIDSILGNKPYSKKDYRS

[5] = biological target: Voltage-gated potassium channel subunit beta-2 (Rattus norvegicus) (UniProt P62483); test: enhancers of rat Kvbeta2 NADPH turnover – biochemical, NADPH fluorescence, primary screen (AID 623;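 active = NADPH fluorescence slope more negative than the mean of all samples by about 3 SD, 99.7% confidence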;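 also: fluorescence intensity change per second fitted from 20 to 320 s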); conditions: Recombinant KvBeta, NADPH fluorescence decrease slope, 10 min; at 10 µM; stronger effect = lower value
[6] = biological target: Alpha-2C adrenergic receptor (Homo sapiens) (UniProt P18825); test: compounds altering alpha2C-coupled GIRK flux – cell-based, HEK293 alpha2C/GIRK1/2, thallium flux, primary screen (AID 624;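 active = fluorescence slope after compound addition differing from the mean of all screened samples at 99.7% confidence, in either direction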;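 also: slope of fluorescence ratio to pre-addition baseline per second over 15 to 24 s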); conditions: thallium flux BTC fluorescence, at 10 µM, actives lie on both sides
Alpha-2C adrenergic receptor (Homo sapiens), sequence (P18825 whole entry, looked up): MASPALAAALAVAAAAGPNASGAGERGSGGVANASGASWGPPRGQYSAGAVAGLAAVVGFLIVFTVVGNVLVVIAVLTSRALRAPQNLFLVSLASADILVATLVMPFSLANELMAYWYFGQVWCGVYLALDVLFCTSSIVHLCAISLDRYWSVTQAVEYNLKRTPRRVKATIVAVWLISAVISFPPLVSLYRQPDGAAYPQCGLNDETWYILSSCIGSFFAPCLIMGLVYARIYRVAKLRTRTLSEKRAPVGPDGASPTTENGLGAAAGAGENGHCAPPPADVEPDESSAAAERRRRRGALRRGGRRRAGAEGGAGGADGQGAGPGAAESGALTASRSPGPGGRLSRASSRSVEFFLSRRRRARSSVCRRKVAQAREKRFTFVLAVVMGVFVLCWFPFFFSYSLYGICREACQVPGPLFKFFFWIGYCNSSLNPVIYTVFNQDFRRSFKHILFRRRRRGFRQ

[7] = blockers of RIG-like receptor reporter activation – cell-based, Sendai virus stimulus, luciferase, 10K MLSCN set, TLR/RLR signaling modifier project, primary screen (AID 602276;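 active = inhibition at or above 50% at 10 µM; inactive = inhibition below 50%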;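 also: firefly luciferase from ISG56 promoter only with Renilla not read in this screen; 0% = Sendai virus plus DMSO and 100% = medium plus DMSO without virus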); conditions: HEK293 RL24 IRF3 luciferase reporter, at 10 µM, stronger effect = higher value
[8] = TLR3 IRF3 reporter activation blockers – cell-based, poly I:C stimulus, luciferase, 10K MLSCN set, primary screen (AID 602277;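 active = inhibition of the reporter signal at or above 50%; inactive = inhibition below 50%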); conditions: HEK293-TLR3 RL24 IRF3 luciferase reporter, at 10 µM, stronger effect = higher value

Structure (SMILES)	cell count [1]	inhibition [1]	inhibition of aggregation [2]	nuclei count [2]	inhibition [3]	nuclei count [3]	fluorescence slope [4]	NADPH fluorescence slope [5]	slope [6]	inhibition [7]	inhibition [8]
COC(=O)c1cn(C(=O)c2ccc(Br)o2)c2ccccc12	309	-12.5% (inactive)	17.4% (inactive)	97.7%	-179% (inactive)	101%	-0.33 (inactive)	-2.6e-05 (inactive)	0.00583 (inactive)	0.625% (inactive)	18% (inactive)
COC(=O)CN(c1ccc(C)c(Cl)c1)S(C)(=O)=O	322	4% (inactive)	-11.9% (inactive)	117%	13.8% (inactive)	110%	-0.506 (inactive)	-4.6e-05 (inactive)	0.00698 (inactive)	13.7% (inactive)	19.8% (inactive)
c1ccc2ncc(-n3cnnn3)cc2c1	705	-4.7% (inactive)	7.3% (inactive)	110%	-118% (inactive)	117%	-0.411 (inactive)	-2e-05 (inactive)	0.00684 (inactive)	9.03% (inactive)	11.8% (inactive)
COCC(=O)N(c1ccc(C(C)C)cc1)C1C=CS(=O)(=O)C1 (centres undefined)	691	-23.8% (inactive)	20.8% (inactive)	129%	-55.5% (inactive)	103%	-0.314 (inactive)	-7.6e-06 (inactive)	0.00672 (inactive)	7.64% (inactive)	28.1% (inactive)
Cc1noc(C(=O)Nc2ccc3c(c2)OCO3)c1Cl	763	0% (inactive)	-14.1% (inactive)	129%	-40.9% (inactive)	108%	-0.419 (inactive)	-6.4e-05 (inactive)	0.00438 (inactive)	-21.3% (inactive)	-27.6% (inactive)
CCN1CCN(c2nc3c(c(=O)[nH]c(=O)n3C)n2CCSc2nc3ccccc3s2)CC1	638	-11.8% (inactive)	-2.9% (inactive)	111%	-45.2% (inactive)	113%	-0.431 (inactive)	-2.8e-05 (inactive)	0.00469 (inactive)	12.2% (inactive)	23.6% (inactive)
Cc1nc2sc(C(c3cccs3)N3CCOCC3)c(O)n2n1 (centres undefined)	591	-0.3% (inactive)	-28.8% (inactive)	112%	-5.1% (inactive)	115%	-0.553 (inactive)	-4.2e-05 (inactive)	0.00703 (inactive)	9.99% (inactive)	32.1% (inactive)
CC1Cc2nc(SCC(=O)Nc3nccs3)n(C)c(=O)c2S1 (centres undefined)	584	12% (inactive)	12.8% (inactive)	109%	-23.5% (inactive)	111%	-0.539 (inactive)	-2.7e-05 (inactive)	0.00648 (inactive)	11.6% (inactive)	28.2% (inactive)
CC(C)(C)c1nnc(NC(=O)C2CCN(c3ncccn3)CC2)s1	547	-9.2% (inactive)	-2.6% (inactive)	106%	-13.7% (inactive)	111%	-0.512 (inactive)	-3.5e-05 (inactive)	0.00755 (inactive)	5.09% (inactive)	31.5% (inactive)
N#CCOc1nc(N2CCOCC2)nc(N2CCOCC2)n1	552	-30.6% (inactive)	3% (inactive)	76.6%	-10.4% (inactive)	100%	-0.287 (inactive)	-4.5e-05 (inactive)	0.00534 (inactive)	10.5% (inactive)	18.6% (inactive)
CC(=O)c1cccc(-n2nnnc2SCC(=O)N2CCCC2)c1	720	-3.5% (inactive)	-2.4% (inactive)	119%	-56% (inactive)	106%	-0.401 (inactive)	-4.2e-05 (inactive)	0.00357 (inactive)	4.48% (inactive)	14.5% (inactive)
CCOc1cccc(-c2nnc3sc(COc4ccc(OC)cc4)nn23)c1	534	7.7% (inactive)	-2.2% (inactive)	95.7%	-93.7% (inactive)	118%	-0.433 (inactive)	-3.1e-05 (inactive)	0.00731 (inactive)	7.6% (inactive)	17.6% (inactive)
COC(=O)C1(C)NC(c2cccs2)C2C(=O)N(c3ccccc3F)C(=O)C21 (centres undefined)	334	2.8% (inactive)	-16.9% (inactive)	101%	-24.7% (inactive)	119%	-0.52 (inactive)	2.7e-06 (inactive)	0.00503 (inactive)	-3.44% (inactive)	-0.188% (inactive)
CCCOc1ccc(N2CC(C(=O)Nc3ccc4c(c3)OCO4)CC2=O)cc1 (centres undefined)	520	-5% (inactive)	14.9% (inactive)	81%	-12.8% (inactive)	81.9%	-0.444 (inactive)	-2.5e-06 (inactive)	0.00561 (inactive)	3.94% (inactive)	6.03% (inactive)
COCc1nnc(NC(=O)c2ccc(S(=O)(=O)N(C)c3ccccc3)cc2)o1	716	2.4% (inactive)	-2% (inactive)	116%	-21% (inactive)	107%	-0.575 (inactive)	1.3e-05 (inactive)	0.00656 (inactive)	13.8% (inactive)	7.35% (inactive)
CCC1(C(=O)OC)NC(c2cccc(F)c2)C2C(=O)N(C)C(=O)C21 (centres undefined)	715	-1.8% (inactive)	11.4% (inactive)	101%	-167% (inactive)	112%	-0.272 (inactive)	-5.7e-05 (inactive)	0.00554 (inactive)	14.4% (inactive)	30.6% (inactive)
CCC(=O)N1CCN=C1SCc1ccc(Cl)cc1	233	-4.9% (inactive)	-22.3% (inactive)	111%	7.9% (inactive)	106%	-0.559 (inactive)	5.6e-05 (inactive)	0.00598 (inactive)	21.3% (inactive)	43.1% (inactive)
N#Cc1ccccc1Cn1c(=O)n(Cc2ccc(C(=O)NCc3ccco3)cc2)c(=O)c2sccc21	865	-0.6% (inactive)	9.3% (inactive)	120%	-55.6% (inactive)	115%	-0.577 (inactive)	-4.1e-05 (inactive)	0.00686 (inactive)	11.4% (inactive)	17.2% (inactive)
Cc1ccc(-c2cc(C(=O)O)n[nH]2)o1	358	1% (inactive)	3.3% (inactive)	101%	-1.4% (inactive)	97.7%	-0.612 (inactive)	4.6e-05 (inactive)	0.00603 (inactive)	9.01% (inactive)	14.9% (inactive)
